Dicer inh: human Dicer pre-microRNA cleavage inhibition | Q9UPY3 | cat-ELCCA pre-miR-21 Dicer processing, chemiluminescence; hits give high values | z-score at 25 µM | 47,000 compounds, 6% hits; in the data active = z-score above about 3, passing the limit was not always enough;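 also: plate controls were vehicle for no effect and no enzyme for full effect; higher signal means more uncleaved substrate so more Dicer inhibition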
Numbers without * were called inactive. Only a selection was taken, and hits are over-represented in it overall.

SMILES	Dicer inh
CCCn1c(NCc2ccccn2)nc2ccccc21	1.7
Cn1cc(Br)c(-c2cccc(N3C(=O)CC(C)(C)CC3=O)c2)n1	-0.35
O=C1c2ccccc2-c2nn(-c3ccccc3)c(=O)c3ccc(Cl)c1c23	2.7
CC(=O)C(C)(C)OC(=O)NCCc1ccc(Cl)cc1	7.2*
O=C(NCC1CCCO1)C1Sc2nnc(-c3ccccc3)n2NC1c1ccc(F)cc1 (stereo not drawn)	-0.07
CS(=O)(=NC(=O)NS(=O)(=O)Oc1ccc(Cl)cc1Cl)c1ccc(Cl)cc1 (stereo not drawn)	1.7
O=C(NC1=NCCS1)c1cccs1	-1.1
CCc1cc(C(=O)c2ccc(OC)cc2)c(NC(=O)CSCC(=O)O)s1	1.5
O=C(N/N=C/c1ccccc1Cl)N/N=C/c1ccccc1Cl	3.8*
CCOC(=O)C1=CS/C(=C2/C(=S)C(C)(C)Nc3c(OCC)cccc32)S1	3.7*
CCN1C(=O)C2(/C(=C(/O)c3ccc(F)cc3)C(=O)C(=O)N2CCN2CCOCC2)c2ccccc21 (stereo not drawn)	5.7*
CN(C)c1ccc(C(O)C(=O)c2ccccc2)cc1 (stereo not drawn)	-0.12
CC(C)c1ccc(C2c3c(oc4ccccc4c3=O)C(=O)N2CCCN2CCOCC2)cc1 (stereo not drawn)	0.32
COc1cc(C(=O)NNS(=O)(=O)c2ccccc2C)c(-n2c(C)ccc2C)cc1OC	-0.67
CCN1CCN(C(=O)CSc2nc(-c3ccco3)cc(C(F)(F)F)n2)CC1	0.46
O=[N+]([O-])c1cc(C(F)(F)F)ccc1-n1ccc(-c2cccs2)n1	-0.76
CCOc1ccc(N2C(=O)CC(N3CCC(N4CCCCC4)CC3)C2=O)cc1 (stereo not drawn)	-0.96
Oc1ccc(CCc2n[nH]c(=S)n2CCc2ccccc2)cc1	-0.6
O=C1CC(NCCc2c[nH]c3ccccc23)C(=O)N1CCc1ccccc1 (stereo not drawn)	0.41
CCC(=O)Nc1sc(C(=O)OC)c(C)c1C(=O)OC	-0.34
CCSC1=C(C#N)C(c2cc(Br)c(O)c(OC)c2)CC(=O)N1 (stereo not drawn)	1.3
Nc1nc(Nc2cccc(F)c2)sc1C(=O)c1ccc(F)cc1	3.2
COc1ccc(Oc2c(C(F)(F)F)oc3c(CN4CCCCC4C)c(O)ccc3c2=O)cc1 (stereo not drawn)	0.14
O=[N+]([O-])c1ccsc1NCc1ccccc1	-1.1
COc1ccc(NC(=O)Nc2nnc(COc3ccccc3F)s2)cc1	3.5*
SMILES	Dicer inh
N#CC1C(=O)NC(N2CCCCC2)=NC12CCCCC2 (stereo not drawn)	-0.3
C=CCOC(=O)c1sc(N2C(=O)c3oc4ccccc4c(=O)c3C2c2ccc(Cl)cc2)nc1C (stereo not drawn)	-0.27
CCOC(=O)c1c(C)oc2ccc(OC(C)=O)cc12	6.7
O=C(Nc1ccc(N2C(=O)c3cccnc3C2=O)cc1)c1cccs1	-1.4
O=C1NC(c2ccccc2OCc2ccccc2)Nc2sc3c(c21)CCCC3 (stereo not drawn)	4.3
COc1cc(C2c3c(oc4ccccc4c3=O)C(=O)N2c2nnc(C)s2)ccc1O (stereo not drawn)	-1.1
Cc1ccc(-c2cn3cc(-c4ccc(Cl)cc4)nc3n2C)cc1	-1.2
COc1ccc(C2C3C(=O)N(c4ccc(F)cc4)C(=O)C3ON2c2ccccc2)cc1 (stereo not drawn)	0.49
NC(=O)NC(=O)Nc1ccccc1Cl	6*
CCOC(=O)c1nnn(-c2nonc2N)c1COc1cccc(C)c1C	-1.4
N#CC(C#N)=NNc1cc(F)cc(F)c1	1.7
CN1CCc2c(sc3c2C(=O)NC(c2c(F)cccc2Cl)N3)C1 (stereo not drawn)	-0.5
C[C@]12CCC(=O)C=C1CC[C@@H]1[C@@H]2CC[C@@]2(C)[C@H]1CC[C@]2(O)C(=O)CO	3.3*
Cc1ccc(C2CC(=O)c3cnc4[nH]n(-c5ccccc5)c(=O)c4c3C2)cc1 (stereo not drawn)	-0.58
O=c1cc(CSc2ccc(Cl)cc2)nc(N2CCN(Cc3ccc4c(c3)OCO4)CC2)[nH]1	2.8
N#Cc1nc(COc2ccccc2Cl)oc1N1CCOCC1	0.78
Cc1ccc(-c2nnc3c4ccccc4c(C)nn23)cc1S(=O)(=O)N1CCC(C)CC1	5.5*
COCCOC(=O)C1=C(C)NC2=C(C(=O)CC(C)(C)C2)C1c1cccc(OC)c1OC (stereo not drawn)	0.53
O=C(O)c1cccc2cccc(C(=O)O)c12	3.9*
NC(=O)Cn1cc(C(=O)c2ccco2)c2ccccc21	-0.25
N#CCCN(Cc1ccccc1)S(=O)(=O)c1ccc(-c2ccccn2)s1	1
CSC(=S)Nc1ccc(NC(C)=O)cc1	-0.75
CCCCc1c(O)nc(SC)[nH]c1=O	-0.23
CCOC(=O)C(NC(=O)c1cccc(Cl)c1)(Nc1ccc(F)cc1F)C(F)(F)F (stereo not drawn)	0.14
O=C(NCC(c1ccccc1)c1c[nH]c2ccccc12)C(F)(F)F (stereo not drawn)	-0.74
